Measurements reported in PubChem BioAssay (Tox21).
Values without a mark were called inactive. Records with an inconclusive call do not appear. Entries that show only a call come without a potency. The source made the active and inactive calls. Unless noted, calls come from the whole dose curve.

Tests used:
[1] = Nuclear factor erythroid 2-related factor 2/antioxidant responsive element (Nrf2/ARE) small molecule agonists: qHTS cell viability counter screen in human keratinocytes (AID 1919968; active = well fitted cell-killing curve with a large enough effect in the repeat runs; note: nearly all actives have a fitted effect of over 55% in size; note: potency is the fitted concentration of half-maximal effect)
Procedure, shortened: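 Seed 1,500 KeratinoSens cells per well, then incubate 5 h at 37 C/5% CO2. Add compounds in DMSO and incubate 23 h. Add CellTiter-Fluor, wait 1 h and read fluorescence.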

[2] = Nuclear factor erythroid 2-related factor 2/antioxidant responsive element (Nrf2/ARE) small molecule agonists: luciferase reporter gene qHTS assay in human keratinocytes (AID 1919969); note: nearly all actives have a fitted effect of over 35% in size; note: potency is the fitted concentration of half-maximal effect
[3] = molecular target: Gonadotropin-releasing hormone receptor (Homo sapiens) (UniProt P30968); test: Human gonadotropin-releasing hormone receptor (GnRHR) small molecule agonists, calcium flux assay in GnRHR-HEK293 cells (AID 1920063); note: nearly all actives have a fitted effect of over 35% in size
Procedure, shortened: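 Cells: HEK293 stably expressing human GnRHR. Steps: overnight (18 h) culture, 1 h calcium dye loading at 37 C, compound addition, kinetic fluorescence read at 480/540 nm. Each compound tested at 15 concentrations in triplicate.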

[4] = G protein-coupled receptor (GPCR) small molecule agonists, calcium flux assay: HEK293 wild type cell line counter screen (AID 1920065)
Procedure, shortened: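 Counter-screen of the Tox21 10K library for non-specific calcium release: dye-loaded cells received compounds in DMSO and were monitored by kinetic fluorescence (480/540 nm, 3 min). Fifteen concentrations, run in triplicate.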

[5] = p53 small molecule agonists, cell-based qHTS assay with human liver microsomes (AID 1963577);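 note: p53 response element beta-lactamase reporter cells with liver microsomes plus NADPH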
Procedure, shortened: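 16 h, 37 C exposure of p53RE-bla cells to compounds with human liver microsomes and NADPH (0.5 mg/mL final each); detection via LiveBLAzer mixture, 2 h dark at room temperature.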

[6] = p53 small molecule agonists, cell-based qHTS assay with rat liver microsomes (AID 1963578)
Procedure, shortened: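 With rat liver microsomes and NADPH present (0.5 mg/mL final each), p53RE-bla cells are treated with compound for 16 h at 37 C. LiveBLAzer detection mixture is then applied for 2 h at room temperature in the dark.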

[7] = p53 small molecule agonists, cell-based qHTS assay with human liver microsomes: qHTS cell viability counter screen (AID 1963579); note: nearly all actives have a fitted effect of over 45% in size
Procedure, shortened: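 In this multiplexed counter screen, the reporter plates were subsequently treated with CellTiter-Glo so that cell viability, reflected by luminescence, could be recorded for p53RE-bla cells dosed 16 h with compounds under microsomal activation (HLM and NADPH).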

[8] = p53 small molecule agonists, cell-based qHTS assay with rat liver microsomes: qHTS cell viability counter screen (AID 1963580); note: nearly all actives have a fitted effect of over 45% in size
Procedure, shortened: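 Intracellular ATP, by CellTiter-Glo luminescence, defines viability. HCT-116 p53RE-bla cells, 4,000 per well, were compound-treated in the presence of rat liver microsomes and NADPH for 16 h at 37 C.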

[9] = p53 small molecule agonists, cell-based qHTS assay: qHTS cell viability counter screen (AID 1963581); note: nearly all actives have a fitted effect of over 45% in size
Procedure, shortened: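 Cells: HCT-116 with p53 response element-driven beta-lactamase. Treatment: 16 h, 37 C, compounds in DMSO. Read: CellTiter-Glo luminescence after 30 min RT.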

[10] = p53 small molecule agonists, cell-based qHTS assay (AID 1963582; active = well fitted activation curve with a large enough effect in the signal ratio in the repeat runs, not every such curve was filed as active; the % refers to the signal ratio; note: potency is the fitted concentration of half-maximal effect)
Procedure, shortened: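 Quantitative HTS in p53RE-bla cells: after a 5 h settling period, compounds delivered in DMSO were left on cells for 16 h at 37 C, and reporter induction was measured as fluorescence following 2 h substrate loading.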

[11] = molecular target: 5-hydroxytryptamine receptor 2A (Homo sapiens) (UniProt P28223); test: 5-hydroxytryptamine receptor 2A (HTR2A) small molecule antagonists, cell-based qHTS assay (AID 1963586); note: nearly all actives have a fitted effect of over 45% in size
Procedure, shortened: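 Antagonist-mode intracellular calcium assay: DOI (4 nM) added after 5 min compound pre-incubation at room temperature to dye-loaded HTR2A-CHO cells. Fluorescence followed for 3 min, sampled every second.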

[12] = molecular target: 5-hydroxytryptamine receptor 2A (Homo sapiens) (UniProt P28223); test: 5-hydroxytryptamine receptor 2A (HTR2A) small molecule agonists, cell-based qHTS assay (AID 1963587); note: nearly all actives have a fitted effect of over 30% in size; note: potency is the fitted concentration of half-maximal effect
Procedure, shortened: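 Kinetic calcium-flux fluorescence (2 min, 1 sec intervals) after compound addition in agonist mode. HTR2A-CHO cells were cultured 18 h, then dye-loaded 1 h at 37 C.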

[13] = molecular target: Muscarinic acetylcholine receptor M1 (Homo sapiens) (UniProt P11229); test: Cholinergic receptor muscarinic 1 (CHRM1) small molecule antagonists, cell-based qHTS assay (AID 1963588); note: nearly all actives have a fitted effect of over 40% in size
Procedure, shortened: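 CHRM1-CHO calcium-flux assay, antagonist mode. Cells were seeded 18 h, dye-loaded 1 h at 37 C and given compound for 5 min at RT, then acetylcholine was added at 50nM. FDSS fluorescence was read 3 min; 15 concentrations, three runs.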

[14] = molecular target: Muscarinic acetylcholine receptor M1 (Homo sapiens) (UniProt P11229); test: Cholinergic receptor muscarinic 1 (CHRM1) small molecule agonists, cell-based qHTS assay (AID 1963589); note: nearly all actives have a fitted effect of over 35% in size
Procedure, shortened: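 Agonist-mode qHTS in CHO cells stably carrying human muscarinic M1. Intracellular calcium is tracked by fluorescence every second after compound transfer; each compound runs at 15 concentrations in three independent runs.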

[15] = cAMP Responsive Elements (CRE) small molecule antagonists, cell-based qHTS assay (AID 1963591; active = well fitted inhibition curve with a large enough effect in the signal ratio in the repeat runs, not every such curve was filed as active; the % refers to the signal ratio)
Procedure, shortened: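 Antagonist mode: test compounds are co-incubated with the adenylyl cyclase activator NKH477 (0.25 uM final) on CRE-bla HEK293T cells for 3 h at 37 °C, followed by LiveBLAzer substrate loading.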

[16] = molecular target: Beta-2 adrenergic receptor (Homo sapiens) (UniProt P07550); test: Adrenergic beta2 receptor (ADRB2) small molecule antagonists, cell-based qHTS assay (AID 1963592); note: series mostly up to about 92 µM; nearly all actives have a fitted effect of over 50% in size
Procedure, shortened: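 Cells (CHO, stable ADRB2 overexpression) incubated 18-20hr at 37C; compounds added from DMSO; agonist mix (1nM isoproterenol, 100uM IBMX, 25uM Ro-20-1724) added; 0.5hr RT; d2-cAMP and anti-cAMP-cryptate added; 1hr RT; 665/615 nm read.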

[17] = molecular target: D(2) dopamine receptor (Homo sapiens) (UniProt P14416); test: Dopamine D2 receptor (DRD2) small molecule agonists, cell-based qHTS assay (AID 1963594); note: nearly all actives have a fitted effect of over 35% in size
Procedure, shortened: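 cAMP accumulation in DRD2-HEK293 cells measured by HTRF after 1 h detection; compounds added 10 min before NKH477 (200nM […]) forskolin-analogue stimulation, 30 min at room temperature, with Ro20-1724 present at 0.1 mM final.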

[18] = cAMP Responsive Elements (CRE) small molecule agonists, cell-based qHTS assay (AID 1963590)
Procedure, shortened: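 Agonist mode qHTS in CRE-bla HEK 293T cells: compounds dosed from DMSO for 3 h at 37 C/5% CO2, followed by LiveBLAzer B/G FRET substrate for 2 h at room temperature.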

[19] = molecular target: D(2) dopamine receptor (Homo sapiens) (UniProt P14416); test: Dopamine D2 receptor (DRD2) small molecule antagonists, cell-based qHTS assay (AID 1963595; active = well fitted inhibition curve with a large enough effect in the signal ratio in the repeat runs, with a control signal flat; the % refers to the signal ratio)
Procedure, shortened: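 HEK293 cells stably expressing DRD2 were preincubated with 0.1 mM Ro20-1724, then with compound for 10 min at room temperature. Cells were stimulated with 200 nM NKH477 plus 12 nM quinpirole for 30 min, and cAMP was read by HTRF.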

[20] = molecular target: Beta-2 adrenergic receptor (Homo sapiens) (UniProt P07550); test: Adrenergic beta2 receptor (ADRB2) small molecule agonists, cell-based qHTS assay (AID 1963593);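 note: CHO cells stably overexpressing human ADRB2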
Procedure, shortened: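 CHO cells stably over-expressing ADRB2 were plated overnight at 37C, then dosed with compounds plus a stimulation mix containing 100uM IBMX and 25uM Ro-20-1724 for 0.5hr at room temperature. cAMP was measured by HTRF competition, 1hr.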

D(2) dopamine receptor (Homo sapiens), sequence (P14416 whole entry, looked up): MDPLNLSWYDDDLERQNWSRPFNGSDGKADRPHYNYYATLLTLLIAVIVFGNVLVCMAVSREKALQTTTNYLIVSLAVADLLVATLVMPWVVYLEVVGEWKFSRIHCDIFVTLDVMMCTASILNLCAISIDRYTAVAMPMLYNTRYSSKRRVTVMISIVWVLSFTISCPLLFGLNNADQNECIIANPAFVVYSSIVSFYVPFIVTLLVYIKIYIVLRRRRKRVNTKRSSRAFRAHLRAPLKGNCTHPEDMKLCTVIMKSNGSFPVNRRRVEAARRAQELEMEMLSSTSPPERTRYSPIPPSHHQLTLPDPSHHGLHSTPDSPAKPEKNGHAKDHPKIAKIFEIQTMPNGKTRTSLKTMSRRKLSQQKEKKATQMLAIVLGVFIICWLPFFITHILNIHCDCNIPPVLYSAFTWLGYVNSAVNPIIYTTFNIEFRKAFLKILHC
Gonadotropin-releasing hormone receptor (Homo sapiens), sequence (P30968 whole entry, looked up): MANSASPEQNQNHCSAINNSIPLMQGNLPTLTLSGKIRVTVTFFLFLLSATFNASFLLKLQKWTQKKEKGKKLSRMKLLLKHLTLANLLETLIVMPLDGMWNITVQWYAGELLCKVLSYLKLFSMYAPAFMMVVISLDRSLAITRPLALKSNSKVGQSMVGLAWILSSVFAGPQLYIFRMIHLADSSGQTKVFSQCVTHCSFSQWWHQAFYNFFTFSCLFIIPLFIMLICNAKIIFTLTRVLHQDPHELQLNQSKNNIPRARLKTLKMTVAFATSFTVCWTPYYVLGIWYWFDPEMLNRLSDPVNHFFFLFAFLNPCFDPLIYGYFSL
Beta-2 adrenergic receptor (Homo sapiens), sequence (P07550 whole entry, looked up): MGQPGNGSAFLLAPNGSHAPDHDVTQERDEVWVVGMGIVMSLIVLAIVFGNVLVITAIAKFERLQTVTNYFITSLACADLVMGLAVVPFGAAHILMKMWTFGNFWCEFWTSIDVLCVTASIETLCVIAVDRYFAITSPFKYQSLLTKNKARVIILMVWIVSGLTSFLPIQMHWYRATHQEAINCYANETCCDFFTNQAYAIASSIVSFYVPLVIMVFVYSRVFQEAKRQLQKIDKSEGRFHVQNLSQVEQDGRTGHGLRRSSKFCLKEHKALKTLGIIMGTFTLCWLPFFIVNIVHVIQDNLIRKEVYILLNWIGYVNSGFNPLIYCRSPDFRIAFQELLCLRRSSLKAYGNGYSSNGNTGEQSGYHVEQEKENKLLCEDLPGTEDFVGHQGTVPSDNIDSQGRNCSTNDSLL
5-hydroxytryptamine receptor 2A (Homo sapiens), sequence (P28223 whole entry, looked up): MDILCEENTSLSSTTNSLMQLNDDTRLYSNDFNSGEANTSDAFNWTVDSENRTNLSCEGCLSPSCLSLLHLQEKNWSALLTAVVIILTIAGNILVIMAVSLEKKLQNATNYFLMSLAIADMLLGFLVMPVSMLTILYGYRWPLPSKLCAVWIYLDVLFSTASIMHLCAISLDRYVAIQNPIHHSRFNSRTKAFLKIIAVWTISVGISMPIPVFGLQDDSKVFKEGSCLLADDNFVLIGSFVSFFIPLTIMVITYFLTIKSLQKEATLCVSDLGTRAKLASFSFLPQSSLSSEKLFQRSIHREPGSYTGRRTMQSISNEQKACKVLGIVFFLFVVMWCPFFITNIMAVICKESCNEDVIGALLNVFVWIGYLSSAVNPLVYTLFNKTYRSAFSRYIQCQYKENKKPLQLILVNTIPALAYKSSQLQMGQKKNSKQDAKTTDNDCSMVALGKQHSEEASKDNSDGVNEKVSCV
Muscarinic acetylcholine receptor M1 (Homo sapiens), sequence (P11229 whole entry, looked up): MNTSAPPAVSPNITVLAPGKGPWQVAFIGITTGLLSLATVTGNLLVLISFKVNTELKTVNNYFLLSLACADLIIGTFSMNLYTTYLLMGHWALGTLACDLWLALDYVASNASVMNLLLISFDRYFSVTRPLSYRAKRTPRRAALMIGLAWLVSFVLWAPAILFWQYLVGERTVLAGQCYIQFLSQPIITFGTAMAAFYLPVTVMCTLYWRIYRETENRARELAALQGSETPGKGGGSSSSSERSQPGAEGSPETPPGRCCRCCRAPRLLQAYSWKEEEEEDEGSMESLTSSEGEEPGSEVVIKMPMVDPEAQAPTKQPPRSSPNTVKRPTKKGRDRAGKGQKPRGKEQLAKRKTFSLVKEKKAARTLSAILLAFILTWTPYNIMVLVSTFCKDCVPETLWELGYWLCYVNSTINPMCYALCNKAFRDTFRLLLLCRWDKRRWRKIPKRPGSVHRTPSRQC

| SMILES | Potency [1] | Potency [2] | Potency [3] | outcome [4] | Potency [5] | Potency [6] | Potency [7] | Potency [8] | Potency [9] | Potency [10] | Potency [11] | Potency [12] | Potency [13] | Potency [14] | Potency [15] | Potency [16] | Potency [17] | Potency [18] | Potency [19] | Potency [20] |
| --- | --- | --- | --- | --- | --- | --- | --- | --- | --- | --- | --- | --- | --- | --- | --- | --- | --- | --- | --- | --- |
| O=[N+]([O-])c1cccc(I)c1 | inactive | inactive | inactive | inactive | inactive | inactive | inactive | inactive | inactive | inactive | inactive | inactive | inactive | inactive | inactive | inactive | inactive | – | – | – |
| CC(C)CCCC(=O)O | inactive | inactive | inactive | inactive | inactive | inactive | inactive | inactive | inactive | inactive | inactive | inactive | inactive | inactive | inactive | inactive | inactive | inactive | inactive | – |
| C=CC(OCC)OCC | inactive | inactive | inactive | inactive | inactive | inactive | inactive | inactive | inactive | inactive | inactive | – | inactive | inactive | inactive | inactive | inactive | inactive | inactive | – |
| COc1ccc(OC)c(N=Nc2c(O)ccc3ccccc23)c1 | 27.3 µM (active) | 27.3 µM (active) | inactive | inactive | inactive | inactive | inactive | inactive | inactive | inactive | inactive | 4.36 µM (active) | inactive | inactive | inactive | – | inactive | inactive | inactive | inactive |
| CCCCCCCCCCCCCCCCCCO | inactive | inactive | inactive | inactive | inactive | inactive | inactive | inactive | inactive | inactive | – | inactive | inactive | inactive | inactive | inactive | inactive | inactive | inactive | inactive |
| CCCCCCCCCCCCCCCC[N+](C)(C)CCN(Cc1ccc(OC)cc1)c1ncccn1 | 26.6 µM (active) | inactive | inactive | inactive | inactive | inactive | inactive | inactive | inactive | inactive | – | inactive | inactive | inactive | – | – | inactive | – | – | – |
| O=C(O)c1c(O)c(-c2ccccc2)nc2ccccc12 | inactive | inactive | inactive | inactive | inactive | inactive | inactive | inactive | inactive | 19.9 µM (active) | inactive | inactive | inactive | inactive | inactive | – | inactive | inactive | inactive | – |
